Drawing on PubChem BioAssay (EPA / NIEHS), this text covers outcome and AC50 for 30 molecules.

Some structures have more than one record in an assay (separate samples or runs), and their calls can disagree. Activity calls are given as the source filed them. How the source made its calls: active means hit-call score of the fitted dose curve at least 0.9, where 1 is the maximum; inactive means score below 0.9.

As usually defined, the AC50 is the midpoint of the concentration-response curve, whichever way the signal moves.

Sequence of Fatty acid synthase (Homo sapiens) (P49327 whole entry, looked up): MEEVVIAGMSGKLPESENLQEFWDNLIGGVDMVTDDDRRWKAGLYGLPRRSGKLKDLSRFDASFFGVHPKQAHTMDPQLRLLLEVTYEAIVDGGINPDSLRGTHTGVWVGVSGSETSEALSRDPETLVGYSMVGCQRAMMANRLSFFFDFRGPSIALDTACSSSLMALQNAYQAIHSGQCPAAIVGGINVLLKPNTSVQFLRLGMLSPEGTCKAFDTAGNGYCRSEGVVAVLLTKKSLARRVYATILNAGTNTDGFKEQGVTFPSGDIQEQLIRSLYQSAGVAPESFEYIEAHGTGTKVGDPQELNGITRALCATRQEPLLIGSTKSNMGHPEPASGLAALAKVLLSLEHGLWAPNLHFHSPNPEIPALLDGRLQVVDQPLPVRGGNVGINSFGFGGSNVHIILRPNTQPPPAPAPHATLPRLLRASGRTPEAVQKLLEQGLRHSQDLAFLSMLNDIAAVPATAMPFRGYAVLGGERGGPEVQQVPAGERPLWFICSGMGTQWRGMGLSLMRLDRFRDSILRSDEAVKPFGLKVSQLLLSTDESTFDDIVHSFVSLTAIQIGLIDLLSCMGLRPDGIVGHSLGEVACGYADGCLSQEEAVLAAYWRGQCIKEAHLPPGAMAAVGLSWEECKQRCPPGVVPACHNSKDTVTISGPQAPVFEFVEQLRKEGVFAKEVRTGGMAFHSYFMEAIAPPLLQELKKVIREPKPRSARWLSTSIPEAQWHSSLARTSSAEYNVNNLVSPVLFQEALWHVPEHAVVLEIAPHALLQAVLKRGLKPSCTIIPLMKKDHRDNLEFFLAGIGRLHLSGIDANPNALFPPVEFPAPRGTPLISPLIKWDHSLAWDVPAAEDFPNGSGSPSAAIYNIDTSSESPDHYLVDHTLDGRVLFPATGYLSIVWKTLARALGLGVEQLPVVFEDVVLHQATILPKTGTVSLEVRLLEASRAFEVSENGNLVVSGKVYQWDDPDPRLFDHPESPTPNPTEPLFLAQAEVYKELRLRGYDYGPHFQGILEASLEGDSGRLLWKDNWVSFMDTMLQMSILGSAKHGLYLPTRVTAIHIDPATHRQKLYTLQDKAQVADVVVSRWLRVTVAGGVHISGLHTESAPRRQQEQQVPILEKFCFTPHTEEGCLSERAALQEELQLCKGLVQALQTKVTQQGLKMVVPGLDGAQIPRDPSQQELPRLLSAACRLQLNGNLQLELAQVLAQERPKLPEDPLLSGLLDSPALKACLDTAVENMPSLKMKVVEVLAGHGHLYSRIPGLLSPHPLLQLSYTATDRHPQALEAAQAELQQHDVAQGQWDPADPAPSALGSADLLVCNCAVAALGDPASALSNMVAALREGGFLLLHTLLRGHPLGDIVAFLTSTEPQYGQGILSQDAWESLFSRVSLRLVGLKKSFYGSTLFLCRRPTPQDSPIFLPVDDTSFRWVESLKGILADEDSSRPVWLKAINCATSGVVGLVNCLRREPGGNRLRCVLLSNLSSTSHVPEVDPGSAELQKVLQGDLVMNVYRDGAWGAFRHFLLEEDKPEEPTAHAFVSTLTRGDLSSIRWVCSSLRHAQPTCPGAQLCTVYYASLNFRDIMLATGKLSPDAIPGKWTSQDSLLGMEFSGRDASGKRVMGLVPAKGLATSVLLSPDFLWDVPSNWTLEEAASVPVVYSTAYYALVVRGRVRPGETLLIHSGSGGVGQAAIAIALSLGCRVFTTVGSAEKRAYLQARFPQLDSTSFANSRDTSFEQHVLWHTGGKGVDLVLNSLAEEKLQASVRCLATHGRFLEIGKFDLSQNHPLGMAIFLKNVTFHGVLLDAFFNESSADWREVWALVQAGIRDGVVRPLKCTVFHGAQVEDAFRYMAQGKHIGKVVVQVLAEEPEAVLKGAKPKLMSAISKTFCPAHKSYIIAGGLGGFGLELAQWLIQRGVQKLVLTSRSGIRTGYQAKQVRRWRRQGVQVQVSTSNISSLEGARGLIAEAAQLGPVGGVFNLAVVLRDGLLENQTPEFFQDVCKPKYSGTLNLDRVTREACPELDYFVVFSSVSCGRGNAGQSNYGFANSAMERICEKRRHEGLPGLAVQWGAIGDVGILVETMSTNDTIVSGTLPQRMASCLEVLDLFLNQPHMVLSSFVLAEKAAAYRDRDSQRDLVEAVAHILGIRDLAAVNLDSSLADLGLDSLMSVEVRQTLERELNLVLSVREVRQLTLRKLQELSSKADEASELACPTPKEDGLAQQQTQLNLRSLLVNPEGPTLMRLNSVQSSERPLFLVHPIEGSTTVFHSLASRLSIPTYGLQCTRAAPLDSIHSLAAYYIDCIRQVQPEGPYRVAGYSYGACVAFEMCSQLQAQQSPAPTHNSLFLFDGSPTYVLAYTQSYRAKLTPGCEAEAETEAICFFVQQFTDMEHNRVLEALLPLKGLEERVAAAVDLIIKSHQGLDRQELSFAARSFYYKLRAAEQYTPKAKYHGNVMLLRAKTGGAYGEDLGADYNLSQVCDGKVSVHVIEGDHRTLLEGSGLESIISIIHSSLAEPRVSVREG

Read-out in the assay: Fatty acid synthase (Homo sapiens) (UniProt P49327)
Kind of assay: LTEA_HepaRG_FASN: Life Technologies and Expression Analysis (LTEA) Assay for Fatty Acid Synthase (FASN) using HepaRG (AID 2283448). To be noted: mRNA level, 48 h; actives raise or lower the signal. The protocol:
LTEA_HepaRG is a cell based, multiplexed-readout assay that uses HepaRG, a human liver cell line, with measurements taken at 48 hours after chemical dosing on a 96-well plate.LTEA_HepaRG_FASN is one of 102 assay component(s) measured in the LTEA HepaRG cell culture assay. It is a marker of Steatosis.Data from the assay component LTEA_HepaRG_FASN was analyzed into 1 endpoint. This assay endpoint, LTEA_HepaRG_FASN, was analyzed with bidirectional fitting relative to DMSO as the negative control and baseline of activity. Using a type of inducible reporter, measures of mRNA induction for gain or loss-of-signal activity can be used to understand regulation of transcription factor activity. To generalize the intended target to other relatable targets, this assay endpoint is annotated to the lyase intended target family, where the subfamily is fatty acid synthase.
A total of 1060 chemcials from the ToxCast library were tested in eight-point concentration-response experiments. Cell culture and cytotoxicity assays were conducted at Thermo Fisher Scientific's Custom Services facility (Madison, WI). A single lot of human HepaRG cells (Thermo Fisher Scientific, Frederick, MD) was used for the cell culture experiments. 96-well format collagen type I coated plates of human HepaRG cells were prepared using established methods. Briefly, cryopreserved HepaRG cells were thawed, plated at a density of approximately 100,000 cells/well in HepaRG Thaw, Plate, and General Purpose media (HPRG770, Thermo Fisher Scientific), and incubated for 48 hours. 0.5% DMSO was selected as vehicle control to balance the requisite need of DMSO in HepaRG cultures to maintain differentiation (for example, baseline metabolism, proportions of hepatocytes vs. cholangiocytes), while enabling further hepatic receptor pathway activation (for example, PXR and CAR) in response to chemical exposure. 48 hours after plating, the culture medium was replaced with HepaRG Serum-Free Incudtion Media. Cells were exposed to each test chemical in duplicate and maintained in CO2 incubators for another 48 hours. Chemical plates were thawed to room temperature and 200x concentrations of treatment groups were prepared. 8-point conentration-reponse curves were made with the highest exposure at 100 uM, followed by half-log dilutions, all in 0.5% DMSO. Each test plate contained variouse controls, induction positive controls (1mM phenobarbital), cytotoxicity positive controls ([…] aflatoxin B1), vehicle controls (0.5% DMSO), and total lysis controls (0.5% DMSO). Cell morphology images were taken using an Essen IncuCyte FLR automated microscope, with six 96-well plates imaged in about 24 minutes. Images were captured and exported and JPEG files. Spent culture media was transfered to black-well plates for the LDH assay, and remaining media was sorted at -80 C for later use. Cells were treated with RLT buffer and frozen until shipped for gene expression analysis. Total RNA was isolated from the cell suspension in 75 uL of Buffer RLT (Qiagen, Germantown, MD 20874) by Quintiles/Expression Analysis (Durham, NC) using a custom isolation procedure. Total RNA from each plate well was transferred to a preamplification plate. Fluidigm's 96.96 Dynamic ArrayTM (Fluidigm, Amsterdam, the Netherlands) technology was used for gene expression analyses by quantitative reverse transcription polymerase chain reaction (qRT-PCR, performed by Quintiles/Expression Analysis, Durham, NC)89. Standard TaqManTM Assays (Applied Biosystems/ThermoFisher Scientific, Foster City, CA) were used to assess the expression of 93 genes selected based on their selectivity and sensitivity to important hepatic receptors known to be modulated by environmental chemicals; importance in human hepatocyte functionality; and hepatotoxicity. […]
As to `ClCC(Cl)CCl`, the result was inactive.
On the same count and under the same terms, the same measure for `CN(C)N=O`: “inactive”.
As for `O=C(Nc1ccc2[nH]ccc2c1)c1cc2cc(F)ccc2n1Cc1cccc(F)c1`, the AC50 was 24.3 µM (active).
Consider `CCN1CCC2(CC1)COc1cc3c(cc12)N(C(=O)c1ccc(-c2ccc(-c4nnc(C)o4)cc2C)cc1)CC3`, for which the AC50 was 29.9 µM (active).
As for `C=C(C)C(=O)[O][Sn]([CH2]CCC)([CH2]CCC)[CH2]CCC`, the molecule was called inactive.
`COc1cc(-c2ccc(N)c(OC)c2)ccc1N`: the AC50 is 55.6 µM (active) and the result was inactive.
In the case of `NC(=O)O`, the molecule was called inactive.
Take `CCOP(=S)(OCC)Oc1nc(Cl)c(Cl)cc1Cl`: the outcome was inactive.
Take `CC12CC1(C)C(=O)N(c1cc(Cl)cc(Cl)c1)C2=O` (stereo unspecified): the AC50 was 5.61 µM (active).
On to `CC(C)(OO)c1ccccc1`, for which the call was inactive.
With `C[C@@H]1C[C@@H]([C@H](O)CC2CC(=O)NC(=O)C2)C(=O)[C@@H](C)C1`, the AC50 is 4.28 µM (active).
On to `Cn1sc(Cl)cc1=O`, for which the call was inactive.
The same measure, in the same setting: the entry for `CC(C)(C)c1cc(O)ccc1O` is “inactive”.
For the molecule `CCOP(=S)(OCC)SCSP(=S)(OCC)OCC`, the AC50 was 90.8 µM (active).
As for `ClC1(Cl)C2(Cl)C3(Cl)C4(Cl)C(Cl)(Cl)C5(Cl)C3(Cl)C1(Cl)C5(Cl)C24Cl` (stereo unspecified), the AC50 was 3.24 µM (active).
For the molecule `CCCCCCCCc1ccc(O)cc1`, the call was inactive.
For `Cc1ccccc1N`, the outcome was inactive.
`O=C(O)C(F)(F)C(F)(F)C(F)(F)C(F)(F)C(F)(F)C(F)(F)C(F)(F)C(F)(F)C(F)(F)C(F)(F)F`: the molecule was called inactive.
On the same count and under the same terms, the same measure for `O=c1[nH]c(=O)[nH]c(=O)[nH]1`: “inactive”.
As to `C[C@]12CCC(=O)C[C@@H]1CC[C@@H]1[C@@H]2CC[C@]2(C)[C@@H](O)CC[C@@H]12`, the molecule was classed as inactive.
Take `C=CC(=O)OCCCCCC(C)C`: the result was inactive.
The same measure, in the same setting: the same measure for `O=C(O)C(F)(F)C(F)(F)C(F)(F)C(F)(F)C(F)(F)C(F)(F)F`: “inactive”.
For `O=[N+]([O-])c1ccc(O)c([N+](=O)[O-])c1`, the AC50 is 13.1 µM (active).
On to `CCC(C)(C)c1ccc(O)c(C(C)(C)CC)c1`, for which the outcome was inactive.
Take `O=C1C2(Cl)C3(Cl)C4(Cl)C(Cl)(Cl)C5(Cl)C3(Cl)C1(Cl)C5(Cl)C24Cl` (stereo unspecified): the AC50 is 93.5 µM (active).
As for `CCC(=O)C(CC(C)N(C)C)(c1ccccc1)c1ccccc1` (stereo unspecified), the outcome was inactive.
Same read-out and setting: the entry for `CC(C)(C)CC(C)(C)c1ccc(O)cc1` is “inactive”; for `O=C(O)C(Cl)(Cl)Cl` it is “inactive”.
As for `CC(=O)[O][Hg][c]1ccccc1`, the AC50 is 2.25 µM (active).
For `Oc1cccc2cccnc12`, the molecule was called inactive.
